HPGD inh = blocks human HPGD enzyme activity; P15428; 150,000 tested, 4.3% active; AID 894; Potency, µM, without a hit: at the top dose activity change, negative = inhibition, hits mostly inhibitors; purified HPGD, NADH fluorescence kinetic, PGE2 substrate; note: potency is the fitted concentration of half-maximal effect
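20 nM HPGD preincubated 15 min at room temperature with compound in 50 mM Tris-HCl pH 8, 0.01% Tween 20. Started with 1 mM NAD+ and 30 uM prostaglandin E2; NADH fluorescence (360/450 nm) read 5 times over 30-s intervals, last minus first.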
ALDH1A1 inh = blocks purified human ALDH1A1 activity. P00352. Purified ALDH1A1, NADH fluorescence, propionaldehyde substrate. Potency, µM (titrated, usually from 75.3 µM), without a hit: top-dose activity, negative = inhibition, actives largely listed as inhibitors. 220,000 tested, 7.3% active. AID 1030;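 note: potency is the fitted concentration of half-maximal effect; plate controls were no enzyme wells and a reference inhibitor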
Target sequence (P00352 whole entry, looked up): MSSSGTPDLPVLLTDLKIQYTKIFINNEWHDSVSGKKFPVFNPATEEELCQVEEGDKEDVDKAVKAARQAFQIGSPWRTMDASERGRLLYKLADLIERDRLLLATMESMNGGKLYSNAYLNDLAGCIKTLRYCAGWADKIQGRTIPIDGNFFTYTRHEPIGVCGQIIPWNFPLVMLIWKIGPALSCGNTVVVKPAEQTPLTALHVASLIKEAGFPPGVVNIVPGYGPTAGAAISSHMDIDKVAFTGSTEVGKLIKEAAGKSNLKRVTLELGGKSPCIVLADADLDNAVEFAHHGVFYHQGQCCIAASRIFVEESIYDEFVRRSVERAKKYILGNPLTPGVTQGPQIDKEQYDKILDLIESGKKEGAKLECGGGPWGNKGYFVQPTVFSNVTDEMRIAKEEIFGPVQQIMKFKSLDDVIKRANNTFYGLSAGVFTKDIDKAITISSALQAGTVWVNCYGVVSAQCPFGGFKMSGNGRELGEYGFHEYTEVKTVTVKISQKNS
PNC inhibitor = perinucleolar compartment assembly inhibition; activity change (PNC), negative = inhibition, % at 10 µM; AID 2417; 140,000 tested, 3.1% active; PC3M PTB-GFP, PNC prevalence imaging, 16 h; active compounds read low;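 active = readout at or below -70, meaning at least 70% loss of cells showing the perinucleolar compartment, a nuclear body marking cancer cells; inconclusive = readout between -30 and a set limit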;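 note: plate controls were DMSO wells for no effect and camptothecin positive control wells for full effect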
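Read-out is percentage of cells bearing a perinucleolar compartment, from automated 20x imaging of fixed, Hoechst-stained PC3M PTB-GFP cells. Cells were seeded 4 h, then exposed 16 h to compound (23 nl of library stock) in duplicate plates.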
An asterisk follows results filed as active; ? = inconclusive; . = no result shown; ! = a repeat was not active; [ ] = remark or other dose. In the library only some 11% were active in any assay of this set; here they are far more common. Unless noted, calls come from the whole dose curve; as a rule, active = well fitted inhibition curve with a large enough effect (not every such curve was filed as active); inconclusive = small, poorly fitted or top-dose-only effect, or another doubt; inactive = no such curve, though single readings can be large or run the other way. Unless noted, % is set by controls: 0 for no effect and ±100 for the full control effect.

SMILES	HPGD inh	ALDH1A1 inh	PNC inhibitor
COc1ccc(/C=C2\SC(=NCc3ccccc3)N(Cc3ccccc3)C2=O)cc1OC	?	?	28
COc1cc(-c2cccc([C@H]3[C@@H]4C=CC[C@@H](C)[C@@H]4C(=O)N3Cc3ccccc3)c2)cc(OC)c1OC	-9%	?	.
COC(=O)c1c(NC(=O)c2cccnc2)sc(C(=O)N(C)C)c1C	-24%	-6%	-13
O=C(CSc1nc2c(c(=O)n1-c1ccc(F)cc1)SCC2)NCc1ccco1	.	6%	16
O=C(CNC(=O)c1ccc(Oc2ccccc2)cc1)OC1CCCCC1=O (stereo not drawn)	-16%	22µM*	2
CC(C)NC(=O)c1ccc2c(=O)n(Cc3ccco3)c(=S)[nH]c2c1	-17%	8.9µM*	21
CC(=O)/C(=N/Nc1cccc(Cl)c1)Sc1nnc(C(O)c2ccccc2)n1-c1ccccc1 (stereo not drawn)	-13%	12%	-28
CCOC(=O)c1c(/N=C/C2=C(O)CC(C)(C)CC2=O)sc(C)c1C	-5%	7.1µM*	-6
Cc1ccc(S(=O)(=O)Cn2nnnc2C(CC(C)C)N2CCN(c3ccc(F)cc3)CC2)cc1 (stereo not drawn)	-15%	0%	-115*
c1ccc(CNc2oc(-c3ccccc3)nc2-c2cccc3ccccc23)cc1	-27%	?	.
O=C(Nc1ccc(-n2cccc2)cc1)C1CC1	.	2%	.
C=CCn1c(SCC(=O)NC(=O)NC)nnc1C1CCCCC1	.	3%	.
CC1(C)CC(=O)c2sc(NS(=O)(=O)Cc3ccccc3)nc2C1	?	13%	-4
Cc1ccccc1OCC(=O)Nc1ccc2c(c1)Cc1ccccc1-2	.	-16%	-29
CCCC[C@@H]1C[C@H]1C(NC(=O)Cc1ccccc1)c1ccc(Cl)cc1 (stereo partly drawn)	-14%	-2%	.
Cc1ccc(C2NC(=O)NC3=C2CCc2ccccc23)cc1 (stereo not drawn)	?	?	-2
COc1ccccc1NC(=O)N1CCCC(c2nc3c(nnn3Cc3ccc(C)cc3)c(=O)[nH]2)C1 (stereo not drawn)	.	?	2
CN(C)S(=O)(=O)c1cccc(C(=O)N2CCc3ccccc32)c1	-11%	-1%	36
CCOC(=O)C1=C(C)NC(C)=C(C(=O)OCC)C1c1cc2ccc(C)cc2[nH]c1=O	-12%	?	-111*
O=C(O)/C=C/C(=O)Nc1nccs1	.	0%	.
Cc1ccc(C(=O)O)cc1-n1c(C)cc(C=O)c1C	.	2µM*	.
CCCCCCCCCC(=O)O[C@H](CC(=O)O)C[N+](C)(C)C	-5%	-1%	.
c1ccc2sc(Cc3nnc4n3CCCCC4)nc2c1	-21%	11%	-82*
CCN(CC)c1ccc(/C=N/NC(=O)c2cnccn2)cc1	.	22µM*	.
O=C(C[n+]1cnn(CC(=O)c2ccc(Cl)cc2Cl)c1)c1ccc([N+](=O)[O-])cc1	0%	20µM*	-15
SMILES	HPGD inh	ALDH1A1 inh	PNC inhibitor
COc1ccc(/C=C2\SC(=S)N(CCCC(=O)NNC(=O)c3ccccc3O)C2=O)cc1	.	7%	.
CC(=O)OCC(OC(C)=O)C(OC(C)=O)C(OC(C)=O)C(OC(C)=O)C(COC(C)=O)OC(C)=O (stereo not drawn)	-9%	11%	.
CC(NC(=S)N1CCOCC1)c1ccccc1 (stereo not drawn)	-6%	-4%	-121*
COC(=O)NC(CC(C)=O)c1cccc(C)c1 (stereo not drawn)	.	2%[13.5 µM]	.
N#CCN1C(=O)C2CCCN2c2ccc(S(=O)(=O)N3CCOCC3)cc21 (stereo not drawn)	.	10µM*	.
CCCC(=O)NC(=S)Nc1sc2c(c1C(N)=O)CCC2	25µM*	8.9µM*	-11
CC1(C)CC(=O)C(C(c2ccco2)C2C(=O)CC(C)(C)CC2=O)C(=O)C1	7.9µM*	?	-19
O=C(COC(=O)c1ccc(NS(=O)(=O)c2cccs2)cc1)Nc1nc2c(F)c(F)c(F)cc2s1	.	0%	.
CCn1cc(CNCc2c(C(=O)N3CCCCC3)nc3c(C)cccn23)cn1	.	-11%	.
Cc1cc(NC(=O)c2ccccc2Cl)no1	-7%	7%	17
Cc1cccc(N2C(S)=C(C#N)C(=O)NC2c2cccs2)c1 (stereo not drawn)	-12%	-2%	-84*
O=C(Nc1ccccc1)c1cccc(S(=O)(=O)Oc2ccc([N+](=O)[O-])cc2)c1	-20%	-11%	2
CNC(=O)CSc1nc2nc(C)cc(C)n2n1	-18%	-16%	-11
Cc1cc2nc(SCC(=O)Nc3ccccc3C(=O)O)[nH]c2cc1C	.	5%	.
Cc1nc2cnc(OCc3ccccc3)nc2n(C)c1=O	.	-12%	.
CCCc1cc(C(=O)Nc2ccc(F)cc2F)no1	-12%	3%	-25
CCc1ccc(NC(=O)c2cnn(-c3ccccc3)c2C)cc1	2.5µM*	9%	41
CSc1ccccc1C(=O)C1CCCN(C(=O)c2csnn2)C1 (stereo not drawn)	.	-4%	.
CCc1nnc(NC(=O)c2ccc3c(c2)C(=O)N(C(C)(C)C)C3=O)s1	-10%	7%	-24
Cn1cnc([N+](=O)[O-])c1Sc1ncnc2nc[nH]c12	-11%	7%	.
Cc1ccc(OCC(=O)NNC(=O)C(=O)N2CCCC2)c(C)c1	-3%	2%	?
NCC(O)COc1cccc2ccccc12 (stereo not drawn)	.	1%	.
COc1ccc(OC)c(C(=O)CN2CCN(S(=O)(=O)c3ccc(Br)cc3)CC2)c1	-29%	1.6µM*	-1
C/C(=C\c1ccccc1)C(=O)N1CCN(c2cccc(C(F)(F)F)c2)CC1	25µM*	5%	-91*
CCC1=C(OC(=O)N(CC)CC)N2C(=O)OC(=NCCc3c[nH]c4ccccc34)[C@]2(Cc2ccccc2)[C@H]2C1=CC[C@H]1C(=O)N(CC)C(=O)[C@H]12	-10%	?	.
SMILES	HPGD inh	ALDH1A1 inh	PNC inhibitor
O=[n+]1c2c(n([O-])c3ccccc31)CCCC2	-17%	-3%	?
COc1ccc(N2C(=O)C3CCCCC3C2=O)cc1NC(=O)c1ccccc1 (stereo not drawn)	.	0.89µM*	.
CCn1c(C)nc2cc(C(=O)NNC(=O)Nc3ccc(Cl)c(Cl)c3)ccc21	.	-2%	.
COCC(C)NCC(=O)NC(C)CCc1ccccc1 (stereo not drawn)	-15%	?	?
C[C@H]1C2=C3C(C[C@H]4C(=O)N(c5ccccc5)C(=O)[C@H]4[C@H]3[C@@]3(Cc4ccccc4)C(=NCCc4c[nH]c5ccccc45)OC(=O)N3C2=O)[C@H]2C(=O)N(c3ccccc3)C(=O)[C@H]21 (stereo partly drawn)	-15%	1%	.
Cc1ccc(S(=O)(=O)NCCC(=O)OCn2nnc3ccccc3c2=O)cc1	-10%	28µM*	9
O=C(CCC(=O)N1CCOCC1)c1ccc(F)cc1	.	2%	.
COc1ccc(C2Nc3ccccc3C(=O)N2O)cc1CN1CCOCC1 (stereo not drawn)	-3%	-3%	4
Cc1ccc2cn[nH]c2c1NC(=S)NC(=O)c1ccccc1	-16%	?	?
NC(=O)COC(=O)/C=C/c1ccccc1[N+](=O)[O-]	.	-6%	.
COc1ccc(N2CCN(C(=O)CSc3nnc(Cn4nnc5ccccc54)n3C)CC2)cc1	-15%	14µM*	?
NC(=O)C1(NC(=O)[C@@H]2CC3(CC(c4cccc(NC(=O)[C@@H]5CCC(=O)N5)c4)=NO3)CN2C(=O)c2ccccc2)CC1 (stereo partly drawn)	-1%	3%	33
CC(=O)c1c(C)[nH]c(C(=O)OCC(=O)c2c(N)n(C)c(=O)n(C)c2=O)c1C	.	2%	.
COc1ccc(C(=O)c2ccc(N(C)C)cc2)c(OC)c1	-11%	-16%	?
Cc1nnc(C)c2c(C)n(-c3ccc(Br)cc3)c(C)c12	2%	4%	?
COc1ccc2ccccc2c1CN1CCN(Cc2ccccc2)CC1	-6%	1%	95
COc1ccccc1C(=O)NC(=O)CSc1cccc[n+]1[O-]	.	-4%	.
NC(=O)c1c(NC(=O)c2cnccn2)sc2c1CCCC2	.	20µM*	.
O=C(NCCN1C(=O)S/C(=C\c2ccccc2)C1=O)c1cc(S(=O)(=O)N2CCOCC2)c(Cl)cc1Cl	-10%	5%	7
CC(=O)Nc1ccc(NC(=O)CSc2ccc(-c3cccs3)nn2)cc1	.	-12%	.
O=C(O)C1CCCCN1S(=O)(=O)c1ccccc1 (stereo not drawn)	-6%	6%	-13

Compound activity deposited in PubChem BioAssay by National Center for Advancing Translational Sciences (NCATS).
